Each structure is given as a SMILES string. Inconclusive results are not listed. The source made the active and inactive calls. How the source made its calls: active means hit-call score of the fitted dose curve at least 0.9, where 1 is the maximum; inconclusive means response in the unintended direction; inactive means score below 0.9.

The target in this test is human Peroxisome Proliferator-activated Receptor alpha (PPARa), PPARA (gene 5465) (UniProt Q07869). The test can be described thus: ATG_PPARa_TRANS: Attagene TRANS-FACTORIAL HepG2 Assay for human Peroxisome Proliferator-activated Receptor alpha (PPARa) (AID 2283001).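 On AC50: potency for gain of reporter signal over DMSO so agonist or activator.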 Here is the method: ATG_TRANS is a cell-based, multiplexed-readout assay that uses HepG2, a human liver cell line, with measurements taken at 24 hours after chemical dosing in a 24-well plate.ATG_PPARa_TRANS is one of 30 assay component(s) measured or calculated from the ATG_TRANS assay. It is designed to make measurements of mRNA induction, a form of inducible reporter, as detected with fluorescence intensity signals by Reverse transcription polymerase chain reaction (RT-PCR) and Capillary electrophoresis technology.Data from the assay component ATG_PPARa_TRANS was analyzed into 1 assay endpoint. This assay endpoint, ATG_PPARa_TRANS, was analyzed in the positive analysis fitting direction relative to DMSO as the negative control and baseline of activity. Using a type of inducible reporter, measures of mRNA for gain-of-signal activity can be used to understand the reporter gene at the transcription factor-level as they relate to the gene PPARA. Furthermore, this assay endpoint can be referred to as a primary readout, because this assay has produced multiple assay endpoints where this one serves a reporter gene function. To generalize the intended target to other relatable targets, this assay endpoint is annotated to the nuclear receptor intended target family, where the subfamily is non-steroidal.
Chain of human Peroxisome Proliferator-activated Receptor alpha (PPARa), PPARA (gene 5465) (Q07869 whole entry, looked up): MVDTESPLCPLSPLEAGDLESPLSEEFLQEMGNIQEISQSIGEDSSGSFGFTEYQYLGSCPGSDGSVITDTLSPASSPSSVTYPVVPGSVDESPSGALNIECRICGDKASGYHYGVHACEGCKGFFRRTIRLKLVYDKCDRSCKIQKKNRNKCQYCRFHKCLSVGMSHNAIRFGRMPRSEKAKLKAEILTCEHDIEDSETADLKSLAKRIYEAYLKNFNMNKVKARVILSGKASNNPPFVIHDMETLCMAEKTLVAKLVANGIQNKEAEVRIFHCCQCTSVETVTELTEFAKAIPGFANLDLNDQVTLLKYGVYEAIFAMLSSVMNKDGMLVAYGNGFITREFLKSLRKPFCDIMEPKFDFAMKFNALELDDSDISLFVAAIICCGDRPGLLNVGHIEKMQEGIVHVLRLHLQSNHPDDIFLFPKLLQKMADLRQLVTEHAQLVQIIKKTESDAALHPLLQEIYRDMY
Human liver HepG2 cells are transiently transfected with multiple reporter transcription units (MRTUs) in 6-well plates using FuGene 6 reagent (Roche; 3 ml FuGene/1 mg DNA). The MRTU constructs are regulated by a cis-regulating element (promoter). […] A major difference between the CIS and TRANS system is that in CIS activities of endogenous TFs are measured, whereas the TRANS assay evaluates changes in activities of exogenous, chimeric NR-Gal4 proteins. […] At the end of 24 hour incubation, total RNA was isolated using TriZol reagent (Invitrogen). The isolated RNA is then reverse-transcribed using oligo(dT) primer and Mo-MLV reverse transcriptase (Invitrogen) with DNAse I (Ambion) treatment for 30 min. The one-tenth of the produced cDNA was amplified by PCR using Taq DNA polymerase (Invitrogen) and two reporter sequence-specific primers. The PCR products were fluorescently labeled by primer extension with 6-arboxyfluorescein (6-FAM) 5'-labeled reporter sequence-specific primer (2 min at 95 C, 20 s at 68 C and 10 min at 72 C) and these products were digested with 5U of HpaI (New England Biolabs) for 2h at 37 C. The fragments were purified using Qiaquick PCR columns (Qiagen), analyzed on an ABI 3130xL genetic analyzer (Applied Biosystems) with peak positions identified by using a set of X-rhodamine (ROX)-labeled MapMarker1000 molecular weight standards (BioVentures). The raw capillary electrophoresis data was processed using Attagraph software (Attagene).
Take `CC(=O)Oc1c(C)c(C)c2c(c1C)CC[C@@](C)(CCC[C@H](C)CCC[C@H](C)CCCC(C)C)O2`: the call was inactive.

For `CC(C)(C)c1cccc(O)c1`, the compound was classed as inactive.

In the case of `CC(C)N1C(=O)c2ccccc2C1=O`, the call was inactive.

With `CN(C)c1ccc(C=O)cc1`, the result was inactive.

As for `NC(=O)c1c(Cl)cccc1Cl`, the compound was called inactive.

As for `C=CC(C)(CCC=C(C)C)OC(=O)CC` (stereo not given), the result was inactive.

As to `CCOC(=O)C=Cc1ccccc1`, the compound was classed as inactive.

As to `CCCc1ccc(O)cc1`, the call was inactive.

`CC(C)Cc1ccc(C(C)C(=O)O)cc1` (stereo not given): the AC50 was 31 µM (active).

For `O=C1CCCCCCCCCCCC(=O)OCCO1`, the AC50 was 54.3 µM (active).

Turning to `COc1ccccc1NC(=O)CC(C)=O`, the compound was classed as inactive.

For `CC(=O)OC(C)(C)C1CC=C(C)CC1` (stereo not given), the call was inactive.

As to `CC(=O)c1ccc(C)cc1`, the result was inactive.

In the case of `C1COCO1`, the outcome was inactive.

As for `Nc1ccc(O)c(N)c1`, the call was inactive.

Take `CN1CCc2cccc3c2[C@H]1Cc1ccc(O)c(O)c1-3`: the call was inactive.

In the case of `O=S1(=O)CC=CC1`, the result was inactive.

With `O=C(OCc1ccccc1)c1ccccc1O`, the compound was classed as inactive.

Take `CC(=O)c1ccc2ccccc2c1`: the outcome was inactive.

In the case of `CC(C)(C)c1ccc(S)cc1`, the result was inactive.

Consider `OCC=Cc1ccccc1`, for which the outcome was inactive.

With `N#CCCCC(C#N)CCC#N` (stereo not given), the result was inactive.

For `CCCCC1CCCCC(=O)O1` (stereo not given), the compound was classed as inactive.

On to `CC1=CC(C)C(C=O)C(C)C1` (stereo not given) (tested in a mixture with another compound), for which the outcome was inactive.

In the case of `CCOc1ccc(NC(C)=O)cc1`, the call was inactive.

For the compound `O=C(O)c1cc2ccccc2cc1O`, the result was inactive.

Consider `CC(=O)OCC=C(C)CCC=C(C)CCC=C(C)C`, for which the compound was called inactive.

On to `CC(CO)c1ccccc1` (stereo not given), for which the result was inactive.

`ClCCOCCOCCCl`: the compound was called inactive.

With `CCCCN(CCO)CCO`, the compound was classed as inactive.

Consider `c1ccc(Cc2ccccc2)cc1`, for which the compound was classed as inactive.

As for `CCOC(=O)CCCCCCCCC(=O)OCC`, the compound was called inactive.

For `NC(=O)c1cnccn1`, the compound was called inactive.

In the case of `CCCCOC(=O)C(C)OC(=O)CCC` (stereo not given), the call was inactive.

For the compound `CCC(C)(CCCC(C)C)OC(C)=O` (stereo not given), the call was inactive.

Regarding `CCOC(=O)C(=O)OCC`, the outcome was inactive.

Regarding `OCCCO`, the compound was called inactive.

In the case of `C=C(C)CCCC(C)CCO` (stereo not given), the result was inactive.

On to `O=C(O)CS`, for which the outcome was inactive.

With `CCC(=O)OC(C)(C)C1CC=C(C)CC1` (stereo not given), the call was inactive.

For orientation: AC50 means the concentration giving half of the maximal activity seen.

(Values after PubChem BioAssay (EPA / NIEHS).)
